Assay results reported in PubChem BioAssay (NCATS).
For part of these data: Measured potencies and affinities stand elsewhere. The source made the active and inactive calls. The rule behind the calls is not given here.

Legend:
[1] = Ebola virus entry assay, green fluorescence channel
[2] = Ebola virus entry assay, blue channel fluorescence
[3] = Ebola virus entry assay, green channel fluorescence

Measured: efficacy
Throughout, for efficacy: 0% is about no effect.

c1ccc(CN2CCNCC2)cc1
inactive: [1] -15.2% | [2] | [3]

COc1c2occc2cc2ccc(=O)oc12
inactive: [1] -15% | [2] | [3]

COC(=O)C1=C(C)NC(C)=C(C(=O)OCCc2ccc(N3CCN(C(c4ccccc4)c4ccccc4)CC3)cc2)C1c1cccc([N+](=O)[O-])c1 (configuration not stated)
inactive: [1] -12.1% | [2] | [3]

O=C1[C@@H]2[C@H]3CC[C@H](C3)[C@@H]2C(=O)N1CCCCN1CCN(c2ncccn2)CC1
inactive: [1] -13.3% | [2] | [3]

Cc1c[nH]c2ccccc12
inactive: [1] -29.9% | [2] | [3]

Clc1cccc(C(c2ccc3nc[nH]c3c2)n2ccnc2)c1 (configuration not stated)
inactive: [1] -19.4% | [2] | [3]

Nc1ncnc(Nc2ccccc2)n1
inactive: [1] -14.2% | [2] | [3]

COc1cc(C(=O)NC2CCCNC2)cc(OC)c1OC (configuration not stated)
inactive: [1] -16% | [2] | [3]

O=C1CC(c2ccc(Cl)cc2)CC(=O)N1
inactive: [1] -27.6% | [2] | [3]

CCO/C([O-])=N/c1c[n+](N2CCOCC2)no1
inactive: [1] -25.2% | [2] | [3]

Oc1ccc(OCc2ccccc2)cc1
inactive: [1] 14.9% | [2] | [3]

CCCCCCCCCCOc1cc2c(=O)c(C(=O)OCC)c[nH]c2cc1OCC
inactive: [1] 11% | [2] | [3]

CC(=O)N[C@@H](CCC(=O)O)C(=O)O
inactive: [1] -13.7% | [2] | [3]

O=C(OCCN1CCOCC1)c1cccnc1Nc1cccc(C(F)(F)F)c1
inactive: [1] -15.5% | [2] | [3]
